This is a sample that favours compounds with a hit; in the whole collection about 22% have one here.
CYP2C9 inh: human CYP2C9 inhibition; P11712; CYP2C9 Supersomes, luciferin-H conversion, luminescence; inhibition, % at 5 µM; 96,000 tested, 20% active; AID 777;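 active means blocking of liver enzyme CYP2C9 beyond about 50% at 5 µM, limit read from the data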
Measles CPE: protection of cells from measles virus; 140,000 tested, 1.5% active; Measles virus-infected cells, CPE protection, absorbance; protection (pct of control), % at 4 µM; in the data active means protection mostly above about 24%, no sharp cut-off; inactive means mostly below about 26%
CYP2C19 inhib: inhibitors of human CYP2C19; P33261; CYP2C19 Supersomes, luciferin-H EGE luminescence, 30 min; inhibition, % at 5 µM; 96,000 tested, 21% active;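 active means CYP2C19 inhibition above a set limit at 5 µM in the primary screen, cut at about 50% in these data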;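 further: plate controls were negative control wells for no effect and 2.5 mM tranylcypromine positive control for full effect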
Target sequence (P33261 whole entry, looked up): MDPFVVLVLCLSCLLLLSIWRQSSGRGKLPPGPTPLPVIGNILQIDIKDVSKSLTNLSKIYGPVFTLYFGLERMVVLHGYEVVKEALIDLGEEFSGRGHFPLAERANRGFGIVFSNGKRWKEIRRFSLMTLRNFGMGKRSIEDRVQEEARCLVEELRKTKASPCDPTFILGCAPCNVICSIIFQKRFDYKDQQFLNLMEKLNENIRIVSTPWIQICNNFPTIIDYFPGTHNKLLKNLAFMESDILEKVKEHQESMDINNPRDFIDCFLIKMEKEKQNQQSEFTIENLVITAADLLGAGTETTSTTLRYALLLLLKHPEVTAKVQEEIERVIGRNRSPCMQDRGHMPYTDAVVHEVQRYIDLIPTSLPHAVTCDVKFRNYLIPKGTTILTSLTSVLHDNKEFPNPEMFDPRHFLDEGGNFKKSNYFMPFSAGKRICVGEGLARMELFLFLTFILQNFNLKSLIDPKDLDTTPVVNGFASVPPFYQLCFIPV
CYP2C19 activ: cytochrome P450 2C19 (human) activation | recombinant CYP2C19, luciferin-H EGE luminescence; stronger effect = higher value; 0 = fully inhibited enzyme, 1 = untreated enzyme | P33261 | 96,000 tested, under 10 active | activation factor at 5 µM;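 active means activation factor of at least 2 at 5 µM in the primary screen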;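 further: 0 = wells with 2.5 mM tranylcypromine and 1 = vehicle-only wells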
CYP2C9 activ: increases human cytochrome P450 2C9 activity | recombinant CYP2C9, luciferin-H conversion, luminescence; stronger effect = higher value; factor 1 = untreated enzyme, 0 = blocked | activation factor at 5 µM | AID 1024 | P11712 | 96,000 tested, 1.4% active;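 active means activation factor of 2 or more for CYP2C9 at a 5 µM dose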;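 further: 0 = sulfaphenazole-blocked wells and 1 = vehicle-only wells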
Numbers without * were called inactive; · = no result shown.

SMILES	CYP2C9 inh	Measles CPE	CYP2C19 inhib	CYP2C19 activ	CYP2C9 activ
CC1CC(=O)C2=C(C1)Nc1ccccc1N=C2 (configuration not stated)	45.0	8.9	22.5	0.8	0.6
CC1(C)Cc2c(sc3c2c(=N)n(Cc2ccco2)c(=O)n3CC(=O)Nc2cccc(Cl)c2)CO1	44.6	14.5	28.5	0.7	0.6
Cc1cccc(Oc2cc(N)cc([N+](=O)[O-])c2)c1	33.8	10.3	59.7*	0.4	0.7
C/C(=N\NC(=O)CNC(=O)c1ccc2c(c1)OCO2)c1ccco1	·	5.9	·	·	·
Cc1cc(=O)oc2c(N)c(O)ccc12	-2.0	15.5	-11.3	1.1	1
c1ccc(COc2ccc(Oc3nc(N4CCCCC4)nc(N4CCOCC4)n3)nn2)cc1	58.8*	16.6	88.3*	0.1	0.4
O=C(NCCNC(=O)c1cccs1)c1ccco1	6.6	8.4	5.6	0.9	0.9
CS(=O)(=O)N(CC(=O)Nc1ccc2c(c1)OCO2)Cc1ccc(Cl)cc1	77.4*	8.5	84.4*	0.2	0.2
CC(NCc1ccc(N(C)C)cc1)C1CC2CCC1C2 (configuration not stated)	7.4	7.2	86.0*	0.1	0.9
CCCCn1c(SCC(=O)Nc2nnc(CC)s2)nc2ccccc2c1=O	15.6	32.5*	2.3	1	0.8
CC(C)C(=O)Nc1cccc(C(=O)Nc2ccccc2C(=O)O)c1	83.4*	23.2	-4.8	1	0.2
CCCCCCCNC(=O)COc1ccc2c(c1)C(=O)CC(C)(C)O2	95.9*	15.9	87.5*	0.1	0
COc1ccc(Cn2c(C3CC3)nc3ccc(NC(=O)c4ccco4)cc3c2=O)cc1	54.9*	36.5*	53.7*	0.5	0.5
COc1ccccc1-c1nnc(NC(=O)OCC(C)C)s1	-143.6	21.9	19.2	0.8	2.4*
CCC(C(=O)Nc1nccs1)(C(F)(F)F)C(F)(F)F	78.0*	8.5	5.5	0.9	0.2
CCOC(=O)COc1ccccc1C1Nc2ccccc2C(=O)N1c1cccc(Cl)c1 (configuration not stated)	17.3	20.3	64.2*	0.4	0.8
COc1ccc(-c2cc(C(F)(F)F)nc(SCC(=O)Nc3cc(C)on3)n2)cc1OC	49.8	2.9	-4.4	1	0.5
C=CCSc1nnc(-c2c[nH]c3ccccc23)n1CCOC	-1.4	1.1	45.2	0.5	1
COc1cccc(-n2c(C)nn(C)c2=O)c1	-3.2	3.8	15.2	0.8	1
Cc1cc(N2CCC(C)CC2)nc2cccc(O)c12	-204.7	4.1	23.3	0.8	3*
CC(C)Oc1ccc(C(=O)Nc2ccc(N3CCCCC3)cc2)cc1	·	18.0	·	·	·
O=C(Nc1cccnc1)c1noc2c1CCCC2	35.0	6.2	37.5	0.6	0.7
COc1ccc(CCNC(=O)COc2ccc(S(=O)(=O)NC3CCCCC3)cc2Cl)cc1	85.2*	2.9	64.2*	0.4	0.1
CC(=O)n1c2c(c3ccccc31)OC(N)=C(C#N)C2c1ccc(C(C)C)cc1 (configuration not stated)	72.2*	4.7	38.6	0.6	0.3
O=C(c1ccco1)N1CCN(c2ncnc3c2[nH]c2ccccc23)CC1	40.2	16.1	67.0*	0.3	0.6
SMILES	CYP2C9 inh	Measles CPE	CYP2C19 inhib	CYP2C19 activ	CYP2C9 activ
COc1cccc(-c2cc(C(=O)Nc3cc(OC)c(OC)c(OC)c3)no2)c1	30.8	2.9	81.1*	0.2	0.7
CCN1CCCC1CNC(=O)C(=O)Nc1ccccc1OC (configuration not stated)	-5.5	18.4	-3.5	1	1.1
CNC(=O)CN(Cc1ccccc1)S(=O)(=O)c1ccccc1	14.4	5.2	59.3*	0.4	0.9
COc1ccc(OC)c(NC(=O)C2CCN(S(=O)(=O)c3cccs3)CC2)c1	-7.3	9.8	-10.2	1.1	1.1
Cn1c(C(=O)NCc2cccnc2)cc2sc(Cl)cc21	88.8*	4.7	96.7*	0	0.1
CC(C)c1ccccc1OCC(=O)NC1CCCc2ccccc21 (configuration not stated)	·	4.5	·	·	·
COc1ccc(-c2ncccc2O)cc1	12.2	21.9	1.2	1	0.9
Cc1ccc(-c2csc(N(CCc3ccccc3)C(=O)COc3ccccc3)n2)cc1	98.5*	21.3	61.5*	0.4	0
COc1ccccc1N1CCN(C(=O)COc2ccc(Cl)cc2Br)CC1	7.9	31.3	54.5*	0.5	0.9
COC(=O)C1C(=O)CC(C)(O)C(C(=O)OC)C1/C=C/c1ccccc1 (configuration not stated)	7.4	4.0	1.8	1	0.9
CCOC(=O)C1=C(CSc2nc3c(cc2C#N)CN(C)CC3)OC(N)=C(C#N)C1c1ccc(F)cc1 (configuration not stated)	85.8*	6.5	91.8*	0.1	0.1
